Screens deposited in PubChem by National Center for Advancing Translational Sciences (NCATS).
Gal4-VP16 FLuc = Gal4-VP16 reporter inhibition counter-screen; Drosophila S2 Gal4-VP16 UAS-luciferase, luminescence, 20 h; Potency, µM (titrated, usually from 53.6 µM), inactives show top-dose activity, negative = inhibition, usual class: inhibitors; 310,000 compounds, 3.5% hits;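 further: Gal4-VP16 expression switched on by copper sulfate through the metallothionein promoter; on the % scale 0 is the no-effect control and ±100 the full control effect; nearly all actives have a fitted effect of over 50% in size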
RORg inh = blocks mouse ROR gamma transcriptional activity; P51450; Potency, µM (top dose mostly 53.6 µM), inactives show top-dose activity change, negative = inhibition, most hits filed as inhibitors; 310,000 compounds, 5.4% hits; Drosophila S2 Gal4-RORgamma UAS-luciferase reporter, 20 h; further: on the % scale 0 is the no-effect control and ±100 the full control effect; nearly all actives have a fitted effect of over 60% in size
Target sequence (P51450 whole entry, looked up, the tested form may be a part): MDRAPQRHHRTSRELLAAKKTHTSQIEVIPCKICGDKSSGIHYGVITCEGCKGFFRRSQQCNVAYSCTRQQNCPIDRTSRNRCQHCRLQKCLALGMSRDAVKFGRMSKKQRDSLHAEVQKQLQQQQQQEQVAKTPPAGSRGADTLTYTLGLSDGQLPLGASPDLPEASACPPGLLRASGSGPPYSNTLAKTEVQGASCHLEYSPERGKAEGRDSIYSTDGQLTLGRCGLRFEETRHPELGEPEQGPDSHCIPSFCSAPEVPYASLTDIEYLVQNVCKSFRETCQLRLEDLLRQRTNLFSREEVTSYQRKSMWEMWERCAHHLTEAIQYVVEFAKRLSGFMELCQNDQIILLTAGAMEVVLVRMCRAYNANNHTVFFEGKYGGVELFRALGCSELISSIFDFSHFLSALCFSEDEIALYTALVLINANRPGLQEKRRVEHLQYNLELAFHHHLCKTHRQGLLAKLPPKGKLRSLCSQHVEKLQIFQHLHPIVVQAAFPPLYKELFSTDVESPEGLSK
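Drosophila Schneider cells stably carrying a metallothionein-driven Gal4 DBD–ROR gamma fusion and a UAS-Photinus luciferase reporter were exposed to compound for 1 hr, then induced with copper sulfate (700 uM final) for 20 hr at ambient temperature before luminescence reading.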
SW480 rerep = inducers of DNA re-replication in SW480 colon cancer cells. 340,000 compounds, 1.8% hits. Potency, µM (top dose mostly 46.1 µM), without a hit: at the highest dose re-replication activation, actives largely listed as activators. AID 624297. SW480 DNA re-replication, Hoechst DNA content imaging, 48 h; further: % of control where 0% means no effect; nearly all actives have a fitted effect of over 55% in size
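Compounds, transferred as 23 nL by pin tool, were incubated with cells for 48 hr; DNA content per nucleus was then quantified by Hoechst staining and fluorescence plate imaging.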
MCF10A rerep = induces DNA re-replication in MCF 10a normal breast cells | MCF 10A DNA re-replication, Hoechst nuclear intensity, 48 h | Potency, µM (top dose mostly 46.1 µM), for inactives: at the highest dose activity, positive = re-replication, hits mostly activators | 350,000 compounds, 2.9% hits; further: % of control where 0% means no effect; nearly all actives have a fitted effect of over 50% in size
KB-V1 MDR tox = kills drug-selected multidrug resistant KB-V1 cells. Potency, µM (doses to about 46.1 µM), most hits filed as cytotoxic. KB-V1 MDR cells viability, CellTiter-Glo, 72 h. AID 1347076. 400,000 compounds, 3.4% hits; further: on the % scale 0 is the no-effect control and ±100 the full control effect; nearly all actives have a fitted effect of over 60% in size
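In this primary screen, KB-V1 cells overexpressing P-gp are incubated with library compounds (lowest to highest concentration) for 72 h at 37 degrees C before a luminescent ATP viability read.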
KB-3-1 cytotox = KB-3-1 parental cell cytotoxicity; Potency, µM (top dose mostly 46.1 µM), most hits filed as cytotoxic; AID 1347075; 400,000 compounds, 1.4% hits; KB-3-1 viability, CellTiter-Glo ATP luminescence, 72 h; further: on the % scale 0 is the no-effect control and ±100 the full control effect; nearly all actives have a fitted effect of over 60% in size
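Cells are dispensed, compounds pinned in, plates held at 37 °C for 72 h, then CellTiter-Glo is added and luminescence read after 10 minutes. Cell line: parental KB-3-1 in phenol-red-free DMEM, 10% FBS.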
The depositor's hits bear a star; i = inactive; ? = inconclusive; . = no result given; [ ] = remark or other dose. This is a sample that favours compounds with a hit; in the whole collection about 10% have one here. The call rests on the fitted dose curve; in most records, active means well fitted curve in the direction sought with a large enough effect; inconclusive means small, poorly fitted or top-dose-only effect, or another doubt; inactive means no such curve, though single readings can be large; an effect the other way counts as inactive or inconclusive. Potency means the concentration at half of the fitted maximal effect.

SMILES | Gal4-VP16 FLuc | RORg inh | SW480 rerep | MCF10A rerep | KB-V1 MDR tox | KB-3-1 cytotox
O=C(N/N=C/c1ccc(-c2cccc([N+](=O)[O-])c2)o1)c1ccc([N+](=O)[O-])cc1 | 5.01µM* | 2.51µM* | ? | -35.4% | ? | i
COCCn1c(=O)c(CCc2ccccc2)nc2cnc(Oc3cccc(Cl)c3)nc21 | 17.2% | ? | . | . | . | .
COc1ccc(Br)cc1CNC(=O)c1cc2n(n1)CCCN(Cc1ccc(C)cc1)C2=O | . | . | . | . | i | i
CC(=O)Nc1ccc(NC(=O)c2ccccc2N(Cc2ccccc2)S(C)(=O)=O)cc1 | -6.3% | 1.3% | ? | ? | i | i
Cn1nnc(NC(=S)NC(=O)Cc2ccccc2)n1 | 11.2µM* | 1.41µM* | -18.7% | 9.5% | i | i
CCn1c(C)cs/c1=N\C(=S)Nc1ccccc1C | 5.62µM* | 2.24µM* | . | -1.4% | i | i
O=C(Nc1ccc2ccccc2c1)c1ccc(Cl)cc1 | ? | ? | -0.8% | 0.0% | i | i
CCOC(=O)c1c(C)[nH]c(=S)c(C#N)c1-c1ccc(OC)cc1 | ? | 12.6µM* | -2.1% | -0.1% | i | i
CCCCCCCOc1ccc(CC(=O)NO)cc1 | . | . | . | . | i | i
O=C(Cc1ccccc1)Nc1nc2ccccc2[nH]1 | 15.8µM* | 12.6µM* | ? | ? | i | i
COc1cc(OC)c(Nc2nc3ccccc3nc2-n2nc(C)cc2C)cc1Cl | . | . | . | . | i | i
NC(=S)Nc1ccc(Cl)c(Cl)c1 | 0.2% | -18.4% | -4.6% | 1.4% | ? | i
CCc1ccc(OCC2c3cc(OC)c(OC)cc3CCN2C(=O)COc2ccccc2)cc1 (centres undefined) | . | . | . | . | i | i
CCC(=O)Nc1cccc(-c2ccc(N3CCN(C)CC3)nn2)c1 | ? | 14.1µM* | -10.6% | ? | i | i
CSc1ccccc1NS(=O)(=O)c1ccc2c(c1)OCCO2 | . | -14.9%[0.365 µM] | -8.6% | 6.9% | 20.6µM* | i
Cc1ccc(N2C(=S)NC3c4cc(Cl)ccc4OC2(C)C3C(=O)N(C)C)cc1 (centres undefined) | -20.4% | 11.2µM* | 8.6% | 14.4% | i | ?
CC(=O)Nc1ccc2nc(CN3CCC(CO)(CCc4ccccc4)CC3)ccc2c1 | -5.2% | 2.6% | 0.2% | 18.4µM* | i | i
CCc1ccc(-c2cc(C(=O)Nn3cnnc3)c3ccccc3n2)cc1 | 0.631µM* | 0.891µM* | -0.2% | 2.4% | ? | ?
CC(C)c1ccc(/C=C/c2ccc(=O)n(C)n2)cc1 | -11.0% | -13.6% | -3.7% | ? | ? | i
O=C1CC(N2CCN(c3ccc(O)cc3)CC2)C(=O)N1c1ccc2c(c1)OCO2 (centres undefined) | 5.4%[10 µM] | -0.3% | -1.8% | -1.9% | ? | i
C/C(N)=C(/C#N)C(=O)COC(=O)[C@@H](NC(=O)c1ccccc1Cl)C(C)C | -1.0% | 20.5% | -56.1% | 2.06µM* | i | i
O=C(Nc1ccc(-c2nc3ccccc3o2)c(O)c1)c1ccccc1 | . | . | . | . | ? | i
CC(C)N1C(=O)/C(=C\c2nc3ccccc3c(=O)n2-c2ccccc2)c2ccccc21 | ? | -32.5% | 2.91µM* | ? | ? | ?
Cc1ccc(-c2nc(C(Cl)Cl)c3ccccc3n2)cc1 | 8.91µM* | ? | ? | ? | 20.6µM* | 20.6µM*
CC(=O)NC(C)c1cc(Cl)c2cccnc2c1O (centres undefined) | . | . | ? | 3.26µM* | i | i
SMILES | Gal4-VP16 FLuc | RORg inh | SW480 rerep | MCF10A rerep | KB-V1 MDR tox | KB-3-1 cytotox
COC(=O)c1ccc(C(=O)Nc2nnc(-c3cccnc3)o2)cc1 | 2.82µM* | 2.51µM* | . | . | . | .
CCCCn1c(=N)n(CC(=O)C(C)(C)C)c2ccccc21 | ? | 5.01µM* | 5.6% | ? | i | i
Cn1nc(C2CC2)cc1NC(=O)C1(C)CCN1C(=O)CCc1ccccc1 (centres undefined) | . | . | . | . | i | i
COc1ccccc1/C=N/NC(=O)c1ccc(-c2ccccc2)cc1 | ? | 11.2µM* | 6.3% | 18.4µM* | i | i
CCOC(=O)c1ccccc1NC(=S)N1CC(C)CC(C)C1 (centres undefined) | ? | ? | 2.6% | 15.4% | ? | i
Cc1ccc(C)c(NC(=O)c2nnn(Cc3ccc(F)cc3Cl)c2N)c1 | . | . | . | . | i | i
CS(=O)(=O)Nc1cccc(-c2ccc3ncnc(Nc4ccccc4)c3c2)c1 | -0.1% | ? | . | . | . | .
COC(=O)c1ccc(NC(=S)NC2CCc3ccccc32)cc1 (centres undefined) | ? | 7.94µM* | ? | ? | ? | i
COc1ccc(CCNC(=O)Cn2nc(C)n3c(cc4occc43)c2=O)cc1OC | . | . | . | . | i | i
COc1ccc(NC(=O)C2Cc3ccccc3C(=O)O2)cc1 (centres undefined) | 19.4% | 9.1% | 0.9% | 8.7% | i | i
CCC(C)n1c(NC(=O)c2ccccc2)c(C#N)c2nc3ccccc3nc21 (centres undefined) | ? | 10µM* | 5.17µM* | 1.3µM* | ? | ?
CC(=O)OC[C@H]1O[C@@H](ON=C(C)C)[C@H](OC(C)=O)[C@@H](OC(C)=O)[C@H]1OC(C)=O | -4.4%[10 µM] | 3.2%[10 µM] | . | . | . | .
O=C(CSc1nc2ccccc2[nH]1)NCc1ccco1 | 0.2% | 9.0% | 5.6% | ? | i | i
Cc1ccccc1C(=O)NNC(=O)C(=O)N1CCCCC1 | 3.0% | -1.9% | -8.7% | -17.1% | i | i
CCOc1cc(CNC2CCCC2)cc(Cl)c1OCc1ccccc1 | -25.6% | 0.0% | ? | ? | ? | ?
CN(C)c1ncc2ncc(=O)n(Cc3cccs3)c2n1 | -6.2% | ? | . | . | . | .
